Shown are actives, neighbours in structure and some others; about 3.3% of the full set was active somewhere.
12-hLO inh – inhibitors of human 12-lipoxygenase (ALOX12); P18054; AID 1452; Potency, µM (top dose mostly 57.1 µM), for inactives: top-dose activity change, negative = inhibition, actives largely listed as inhibitors; purified 12-hLO, xylenol orange hydroperoxide absorbance; actives 0.12% (n = 150,000); note: potency is the fitted concentration of half-maximal effect; % is set by controls: 0 for no effect and ±100 for the full control effect; nearly all actives have a fitted effect of over 55% in size
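Hydroperoxide output read as Fe(III)-xylenol orange absorbance, 573-to-405 nm ratio, after 30 min reaction with 40 uM arachidonic acid. Enzyme: 150 nM purified human 12hLO, 15 min compound preincubation; 25 mM Hepes pH 7.0, room temperature.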
PNC inhibitor – perinucleolar compartment assembly inhibition; PC3M PTB-GFP, PNC prevalence imaging, 16 h; hits give low values; activity change (PNC), negative = inhibition, % at 10 µM; actives 3.1% (n = 140,000); AID 2417;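 active = readout at or below -70, meaning at least 70% loss of cells showing the perinucleolar compartment, a nuclear body marking cancer cells; inconclusive = readout between -30 and a set limit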;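 note: plate controls were DMSO wells for no effect and camptothecin positive control wells for full effect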
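Read-out is percentage of cells bearing a perinucleolar compartment, from automated 20x imaging of fixed, Hoechst-stained PC3M PTB-GFP cells. Cells were seeded 4 h, then exposed 16 h to compound (23 nl of library stock) in duplicate plates.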
HTT aggregate – mutant huntingtin aggregation inhibition; PC12 HttQ103-GFP aggregates, Acumen cytometry, 40 h; Potency, µM (doses to about 46.1 µM), for the others: top-dose activity change, negative = inhibition, most hits filed as inhibitors; actives 1.1% (n = 220,000); AID 1688; note: potency is the fitted concentration of half-maximal effect; % is set by controls: 0 for no effect and ±100 for the full control effect; nearly all actives have a fitted effect of over 60% in size
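Read-out: GFP aggregate count by laser scanning cytometer (488 nm excitation, 500-530 nm emission, 1–25 µm objects >6 SD above background). Cells: PC12, inducible HTTex1-Q103-GFP, 100 nM tebufenozide; compounds titrated.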
HTT ATP protect – Huntington cell model cytoprotection by ATP luminescence | PC12 HTT-Q103 induced, cytoprotection, ATP luminescence, 40 h | Potency, µM (top dose mostly 56.4 µM), without a hit: cytoprotection (ATP increase), actives largely listed as activators | actives 0.14% (n = 230,000); note: potency is the fitted concentration of half-maximal effect; % of control where 0% means no effect; nearly all actives have a fitted effect of over 45% in size
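Compounds were screened for protection of PC12 cells against cell death after tebufenozide induction (100 nM final) of mutant Huntingtin exon 1 (Q103) fused to GFP.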
IMPase inh – cell-permeable inhibitors of inositol monophosphatase (IMPase). CHO-M1 cells, IP1 accumulation, HTRF TR-FRET ratio. inhibition (IP1 accumulation), % at 46.1 µM. P97697. 120,000 tested, under 10 active; active = well fitted curve in the direction sought with a large enough effect in the signal ratio, not every such curve was filed as active; inconclusive = small, poorly fitted or top-dose-only effect, or a change in a side signal; inactive = no such curve, though single readings can be large or run the other way; the % refers to the signal ratio;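 note: cells stimulated with carbachol in lithium chloride buffer; plate controls were DMSO basal wells for no effect and reference inhibitor wells for full effect; higher means more IMPase inhibition seen as more IP1 and lower FRET ratio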
Target sequence (P97697 whole entry, looked up): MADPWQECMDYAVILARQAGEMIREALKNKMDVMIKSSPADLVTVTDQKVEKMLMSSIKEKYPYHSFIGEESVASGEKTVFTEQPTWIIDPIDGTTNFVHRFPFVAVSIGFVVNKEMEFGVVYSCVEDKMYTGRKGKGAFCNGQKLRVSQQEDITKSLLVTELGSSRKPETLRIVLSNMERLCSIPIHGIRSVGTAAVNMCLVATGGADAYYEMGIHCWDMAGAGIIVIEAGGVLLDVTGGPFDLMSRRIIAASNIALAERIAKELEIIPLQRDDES
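Elevated IP1 in lysates lowers TR-FRET signal (665/620 ratio and 620 channel reported). Cells were CHO-M1, given carbachol (50 uM as added) plus 50mM LiCl, pH 7.4, 30 min, 37C; compounds titrated up to 46 uM; AC50 by Hill equation.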
NPSR antag – blocks cAMP signaling of the human neuropeptide S receptor; Q6W5P4; CHO-NPSR cells, cAMP TR-FRET, antagonist mode; Potency, µM (series often up to 38.3 µM), inactives show top-dose activity change, negative = inhibition, hits mostly inhibitors; actives 1% (n = 220,000); AID 1461; note: potency is the fitted concentration of half-maximal effect; % is set by controls: 0 for no effect and ±100 for the full control effect; nearly all actives have a fitted effect of over 50% in size
Target sequence (Q6W5P4 whole entry, looked up): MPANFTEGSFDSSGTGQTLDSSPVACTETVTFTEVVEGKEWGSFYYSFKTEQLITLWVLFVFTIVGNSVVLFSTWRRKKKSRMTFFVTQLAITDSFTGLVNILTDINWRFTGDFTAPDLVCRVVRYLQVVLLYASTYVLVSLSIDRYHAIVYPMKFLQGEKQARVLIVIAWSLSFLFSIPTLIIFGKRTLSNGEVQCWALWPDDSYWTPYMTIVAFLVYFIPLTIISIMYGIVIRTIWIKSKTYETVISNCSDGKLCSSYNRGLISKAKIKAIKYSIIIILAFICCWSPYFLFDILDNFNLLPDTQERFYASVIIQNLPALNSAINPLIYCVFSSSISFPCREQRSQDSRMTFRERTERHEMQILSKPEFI
* = called active by the depositor; ? = inconclusive; . = no result shown; [ ] = remark or other dose. Unless noted, calls come from the whole dose curve; as a rule, active = well fitted curve in the direction sought with a large enough effect; inconclusive = small, poorly fitted or top-dose-only effect, or another doubt; inactive = no such curve, though single readings can be large; an effect the other way counts as inactive or inconclusive.

SMILES | 12-hLO inh | PNC inhibitor | HTT aggregate | HTT ATP protect | IMPase inh | NPSR antag
O=S(=O)(NCCCc1ccccc1)c1ccccc1 | 1% | 22 | -17% | 5% | 4 | 4%[46.1 µM]
Cc1cccc(NS(=O)(=O)c2ccc(C3CCCCC3)cc2)c1 | -13% | ? | 11µM* | -57% | 0 | -12%[46.1 µM]
CC1CCN(C(=O)c2cc(F)c(F)cc2Cl)CC1 | 3% | -100* | -10% | -2%[10 µM] | 9 | 4%[46.1 µM]
CC/C(=N\NC(=O)c1cccnc1)c1ccc2c(c1)OCCO2 | . | . | -15% | -48% | . | 10%
N=C(C[C@@H](O)COc1ccccc1-c1ccccc1)N1CCCCC1 | -3% | . | . | -38% | 13 | .
CC(C)c1nc2sc(C(=O)O)c(N)c2c2c1CCCC2 | . | . | -18%[9.22 µM] | 1%[10 µM] | . | 6%
CC(C)(C)NC(=O)CSc1nnc(NC(=O)CCn2cnc3ccccc3c2=O)s1 | 2% | -122* | 2% | -5%[0.074 µM] | -2 | -4%[46.1 µM]
Cc1c(C(=O)Nc2ccccc2N2CCOCC2)sc2nc3n(c(=O)c12)CCC3 | -2% | -127* | 9% | 20%[10 µM] | -7 | -3%[46.1 µM]
Cc1ccc(S(=O)(=O)NC(=O)c2ccccc2)cc1C(C)C | . | . | ? | 2.8µM* | . | 16%
CN(C)S(=O)(=O)N(CC(=O)Nc1ccc2ccccc2c1)c1ccccc1 | -6% | ? | ? | 5.6µM* | ? | -23%[46.1 µM]
Cc1cc(C(=O)N/N=C/c2cc(Br)ccc2OC(=O)c2ccc(Br)cc2)n[nH]1 | -5% | -3 | 10µM* | 29%[10 µM] | 12 | 15%
Cc1ccc(CNC(=O)c2cc3c(C)nc4ccccc4c3o2)cc1 | -9% | ? | 11µM* | 36%[10 µM] | 10 | ?
CCC(C)NC(=O)Cn1c(=O)n(CCCCCC(=O)Nc2ccccc2)c(=O)c2sccc21 (stereo not drawn) | 2% | -21 | -1% | 3%[10 µM] | . | 16%
CCC1(C)Cc2c(sc3nc(SCC(=O)O)[nH]c(=O)c23)CO1 (stereo not drawn) | -2% | -102* | -27% | 7%[10 µM] | 1 | -23%[46.1 µM]
O=C(/C=C/NCC(=O)c1ccccc1)c1ccc(Br)cc1 | -24% | -97* | -6% | -8%[10 µM] | -6 | 7%
O=C(Nc1ccc(-c2csc(Nc3cccc(C(F)(F)F)c3)n2)cc1)c1cc([N+](=O)[O-])cc(C(F)(F)F)c1 | . | . | -11%[9.22 µM] | -9%[10 µM] | . | 10µM*
NC1=NC(=O)/C(=C\c2cccnc2)S1 | . | . | 8.9µM* | -20% | . | -2%
COc1ccc2c(=O)c3c(=O)n(CCc4ccccc4)c(C(C)C)nc3oc2c1 | . | . | 28%[9.22 µM] | -1%[10 µM] | . | ?
O=C(Nc1ccc(OCc2ccccc2)cc1)c1cccnc1 | 1% | -112* | -4% | -3% | 8 | 2%[46.1 µM]
CCOC(=O)CSC1=C(C#N)C(c2ccc3c(c2)OCO3)CC(=O)N1 (stereo not drawn) | -3% | 19 | 5% | -16% | -12 | -9%[46.1 µM]
Cc1ccccc1NC(=O)c1ccccc1NC(=O)c1ccccc1Cl | . | . | . | . | -6 | .
COc1cc2cc(Oc3ccc4ccc(=O)oc4c3)c(=O)oc2cc1OC(=O)C=C(C)C | . | . | -5%[9.22 µM] | -22%[10 µM] | . | -11%
COc1cc(/C=N/NC(=S)Nc2cccc(C(=O)O)c2)cc(OC)c1OC | -23% | -27 | 21% | -1%[10 µM] | 17 | -9%[46.1 µM]
O=C(O)C1CCC(Cn2c(SCc3cc(=O)n4cc(Br)ccc4n3)nc3ccsc3c2=O)CC1 (stereo not drawn) | . | . | ? | -41% | . | 7.9µM*
COCCn1c(=O)c(-c2ccc(F)cc2)nc2cnc(N(C)C)nc21 | . | . | . | -34% | . | .
SMILES | 12-hLO inh | PNC inhibitor | HTT aggregate | HTT ATP protect | IMPase inh | NPSR antag
CC(C)(C)c1ccc(NS(=O)(=O)c2ccc(N)cc2)cc1 | 4%[11.4 µM] | . | 4%[9.22 µM] | 1%[10 µM] | . | 25%
Cc1ccccc1N=C1N=C(N)c2ccccc21 | 0% | -96* | -3% | 8%[10 µM] | 0 | 21%
C=CCN(CC=C)C(=O)C1CCC(C(=O)N(CC=C)CC=C)CC1 (stereo not drawn) | 1% | -88* | -2% | -9%[10 µM] | 0 | -13%[46.1 µM]
Cc1ccccc1-n1c(-c2ccco2)n[nH]c1=S | 0% | -114* | 9% | . | . | 2%
CCOC(=O)c1ccccc1NC(=O)CSc1nccn1C | 1% | -100* | -4% | 5%[10 µM] | -4 | -5%[46.1 µM]
Cc1c(C(=O)N/N=C/C(C)C)[nH]c2ccc([N+](=O)[O-])cc12 | -2% | 39 | 7.1µM* | 0%[1.9 µM] | -4 | -1%
COCCNC(=O)CNC(=S)N(CCCN1CCOCC1)Cc1cccs1 | . | . | 19% | -26% | . | 12%
COc1ccc(Cl)cc1NC(=O)N1CCN(C2CCCCC2)CC1 | 1% | -88* | -5% | 9%[1.9 µM] | 2 | -9%[46.1 µM]
O=C(NCc1ccccc1)c1ccc(Cl)cc1 | . | . | 3%[9.22 µM] | -5%[10 µM] | . | 3%
Clc1ccccc1-c1nnc(-c2ccccc2CNc2ccc(Br)cc2)o1 | . | . | . | . | 5 | .
COC(=O)C/C=C\[C@@H](C)[C@@H](/C=N\O[C@@H](C)CN1CCCCc2nc(C)c(C)cc21)NS(=O)(=O)c1ccc(C)cc1 | . | . | . | -14%[10 µM] | . | .
CSc1nnc2c(n1)OC(c1cccc(O)c1Cl)Nc1ccccc1-2 (stereo not drawn) | . | . | . | . | 4 | .
CC(=O)Oc1ccc2c(=O)c(N3C(=O)c4ccccc4C3=O)c(C)oc2c1 | -3% | -91* | -5% | -3%[10 µM] | . | -6%
CCN(CC)c1ccc(/C=N/NC(=S)NCc2ccccc2)cc1 | 25µM* | 44 | 11% | -8% | 7 | -22%[46.1 µM]
COc1ccc(NC(=O)N2CCCC3(CCNCC3)C2)cc1 | -2% | . | . | 1.6µM* | . | .
C/C(=N/NS(C)(=O)=O)c1ccc2ccccc2c1 | 1% | -103* | -2% | -7% | 0 | 10%[46.1 µM]
CC(C)(C)c1ccc(-c2nnc(SCc3ccc(Cl)cc3)n2-c2cccc(C(F)(F)F)c2)cc1 | -1%[11.4 µM] | . | . | 15%[10 µM] | . | .
Cc1cc2c(n1-c1ccc(Br)cc1)CC(C)(C)CC2=O | 9% | ? | 4%[9.22 µM] | 2% | -3 | -12%[46.1 µM]
CN1/C(=C\C=C(/C#N)C(=O)Nc2ccccc2F)C(C)(C)c2ccccc21 | 6% | -83* | 16% | 13%[10 µM] | . | 8%
NC(=S)n1[nH]c(-c2ccc([N+](=O)[O-])cc2)c(N=Nc2ccccc2[N+](=O)[O-])c1=O | . | . | 4% | 12%[10 µM] | . | -5%
CCOc1cc(CNCc2ccncc2)cc(Br)c1OCc1ccccc1F | 4% | ? | 10µM* | -56% | 5 | -12%[46.1 µM]
COC(=O)[C@@]1(Cc2ccc(F)cc2)[C@H]2c3cc(C(=O)N4CCCC4)n(Cc4ccc(C(F)(F)F)nc4)c3C[C@H]2CN1C(=O)c1ccccc1 | -5% | 32 | -11% | 10µM* | . | -40%
Cc1ccc(NC(=O)c2ccc(NCCCN3CCOCC3)c([N+](=O)[O-])c2)cc1Cl | -3% | 70 | 25µM* | 26%[10 µM] | . | 1%

Assay outcomes: PubChem BioAssay, National Center for Advancing Translational Sciences (NCATS)
